The record followed here is PubChem BioAssay (NCI).

Several values for one entry are separate records, joined by “and”; a condition that tells them apart may be missing. Equal entries are not always repeated. The panel holds about 79,000 compounds, 15% with a hit somewhere; the sample as a whole holds those more often. Unmarked numbers belong to inactive results. Activity calls are given as the source filed them. Cut-off read from the data, not from the text of the source: active = growth inhibition above about 70%; inactive = the rest.

Assay [1] in a line: NCI Yeast Anticancer Drug Screen. Data for the rad50 strain (AID 155).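 Note: 0% = growth of vehicle-only cultures of the same strain.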 Particulars: S. cerevisiae rad50 strain growth inhibition, stronger effect = higher value. The method, boiled down: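 Relative growth inhibition (compound vs vehicle) was measured in yeast with a defined repair-gene alteration.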
Assay [2] is described as follows: NCI Yeast Anticancer Drug Screen. Data for the mec2-1 strain (AID 157). As to conditions: S. cerevisiae mec2-1 strain, stronger effect = higher value. The method in brief:
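Cells of the genetically defined mec2-1 yeast strain are incubated with test compound. Inhibition of growth is calculated against vehicle-treated controls.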

Assay [3] in a line: NCI Yeast Anticancer Drug Screen. Data for the sgs1 mgt1 strain (AID 161).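 Note: 0% = growth of cultures given vehicle only.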 As to conditions: S. cerevisiae sgs1 mgt1 strain, stronger effect = higher value. The method, boiled down: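 Read-out: growth inhibition vs vehicle controls. Cells: mutant yeast strain deficient in DNA damage repair.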
Assay [4] can be described thus: NCI Yeast Anticancer Drug Screen. Data for the cln2 rad14 strain (AID 165).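 Note: 0% = growth equal to vehicle treated cultures.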 Particulars: S. cerevisiae cln2 rad14 strain, stronger effect = higher value. The method, boiled down:
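The screen exposed genetically defined yeast (cln2 rad14) to test compounds and scored growth inhibition relative to vehicle-treated controls.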

Assay [5] in a line: NCI Yeast Anticancer Drug Screen. Data for the bub3 strain (AID 167). As to conditions: S. cerevisiae bub3 mutant strain, stronger effect = higher value. The method, boiled down: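 Screening used yeast with an engineered genetic alteration affecting cell cycle control. Compound-exposed cultures were compared with vehicle cultures, and reduced growth was taken as inhibition.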
Assay [6] in a line: NCI Yeast Anticancer Drug Screen. Data for the mlh1 rad18 strain (AID 175). Particulars: S. cerevisiae mlh1 rad18 strain growth inhibition, stronger effect = higher value. The method in brief: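 Compound-treated yeast growth, normalised to vehicle controls. Strain bears defined DNA repair mutations.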
Where [7] appears, read: at 5.0 µM (retest, dose inferred, filed as 0.5).
The mark [8] stands for this setting: at 50.0 µM (retest, dose inferred, filed as 5.0).

Consider `CCN(CC)CCNc1n[n+]([O-])c2cc([N+](=O)[O-])ccc2[n+]1[O-]`, for which the growth inhibition was 31% in assay [1] (setting [7]); 88% (active) in assay [1] (setting [8]); 80.5% (active) and 79% (active) in assay [1] (at 50.0 µM); 5% in assay [2] (setting [7]); 48% in assay [2] (setting [8]); 58.8% and 52.6% in assay [2] (at 50.0 µM). Besides, the growth inhibition in assay [3] (setting [7]) was 16%; in assay [3] (setting [8]), 76% (active); in assay [3] (at 50.0 µM), 73.5% (active) and 71% (active); in assay [4] (setting [7]) it was 32%; in assay [4] (setting [8]) it was 63%; in assay [4] (at 50.0 µM), 48% and 41%. The growth inhibition in assay [5] (setting [7]) is -7%; in assay [5] (setting [8]), 67%; in assay [5] (at 50.0 µM), 43.7% and 45.1%; in assay [6] (setting [7]), 24%; in assay [6] (setting [8]), 85% (active); in assay [6] (at 50.0 µM), 79.3% (active) and 80.5% (active).
Regarding `CN(C)CCNC(=O)Cc1cc(O)c2c(c1O)C(=O)c1ccccc1C2=O`, the growth inhibition in assay [1] (setting [7]) was 6%; in assay [1] (setting [8]), 42%; in assay [1] (at 50.0 µM) it was 75.3% (active); in assay [2] (setting [7]) it was 6%; in assay [2] (setting [8]), 16%; in assay [2] (at 50.0 µM), 23%. Moreover, the growth inhibition in assay [3] (setting [7]) was 4%; in assay [3] (setting [8]), 28%; in assay [3] (at 50.0 µM), 81.3% (active); in assay [4] (setting [7]) it was -7%; in assay [4] (setting [8]), 12%; in assay [4] (at 50.0 µM) it was 54.7%. In addition, the growth inhibition is 0% in assay [5] (setting [7]); 16% in assay [5] (setting [8]); 16% in assay [5] (at 50.0 µM); 4% in assay [6] (setting [7]); 10% in assay [6] (setting [8]); 82.1% (active) in assay [6] (at 50.0 µM).
`COc1c(CBr)c(CBr)c(OC)c2c1C(=O)c1ccccc1C2=O`: the growth inhibition was 33% in assay [1] (setting [7]); 99% (active) in assay [1] (setting [8]); 87.2% (active) in assay [1] (at 50.0 µM); 14% in assay [2] (setting [7]); 99% (active) in assay [2] (setting [8]); 63.8% in assay [2] (at 50.0 µM). Moreover, the growth inhibition in assay [3] (setting [7]) was 23%; in assay [3] (setting [8]), 99% (active); in assay [3] (at 50.0 µM), 86.7% (active); in assay [4] (setting [7]), 2%; in assay [4] (setting [8]), 99% (active); in assay [4] (at 50.0 µM), 41%. Also, the growth inhibition in assay [5] (setting [7]) is 9%; in assay [5] (setting [8]) it was 99% (active); in assay [5] (at 50.0 µM) it was 64.2%; in assay [6] (setting [7]) it was 19%; in assay [6] (setting [8]) it was 99% (active); in assay [6] (at 50.0 µM), 92.8% (active).
As for `COc1ccc(Oc2ccccc2N)cc1`, the growth inhibition in assay [1] (setting [7]) was 0%; in assay [1] (setting [8]) it was 93% (active); in assay [1] (at 50.0 µM), 83.7% (active); in assay [2] (setting [7]) it was -1%; in assay [2] (setting [8]), 95% (active); in assay [2] (at 50.0 µM) it was 59.3%. The growth inhibition is -2% in assay [3] (setting [7]); 93% (active) in assay [3] (setting [8]); 69.3% in assay [3] (at 50.0 µM); -8% in assay [4] (setting [7]); 95% (active) in assay [4] (setting [8]); 88.3% (active) in assay [4] (at 50.0 µM). In addition, the growth inhibition in assay [5] (setting [7]) was 6%; in assay [5] (setting [8]), 93% (active); in assay [5] (at 50.0 µM), 63.4%; in assay [6] (setting [7]), -3%; in assay [6] (setting [8]), 96% (active); in assay [6] (at 50.0 µM) it was 90.5% (active).
As for `OC(CN1CCCC2CCCCC21)c1cc2ccccc2c2ccccc12` (centres undefined), the growth inhibition in assay [1] (setting [7]) was 0% and -2%; in assay [1] (setting [8]), 97% (active) and 99% (active); in assay [1] (at 50.0 µM), 98.7% (active) and 98.5% (active); in assay [2] (setting [7]), 20% and -4%; in assay [2] (setting [8]), 80% (active) and 99% (active); in assay [2] (at 50.0 µM), 98.4% (active). Also, the growth inhibition in assay [3] (setting [7]) is -21% and -6%; in assay [3] (setting [8]), 98% (active) and 99% (active); in assay [3] (at 50.0 µM), 98.9% (active) and 98% (active); in assay [4] (setting [7]), -2%; in assay [4] (setting [8]), 94% (active) and 99% (active); in assay [4] (at 50.0 µM) it was 99% (active) and 98.2% (active). In addition, the growth inhibition in assay [5] (setting [7]) was 0% and -3%; in assay [5] (setting [8]), 91% (active) and 99% (active); in assay [5] (at 50.0 µM), 99.2% (active) and 99% (active); in assay [6] (setting [7]) it was 13% and 2%; in assay [6] (setting [8]), 99% (active); in assay [6] (at 50.0 µM), 99.2% (active) and 99% (active).
For `O=C(O)COc1ccc(OCC(=O)O)cc1`, the growth inhibition in assay [1] (setting [7]) was 3%; in assay [1] (setting [8]) it was 42%; in assay [1] (at 50.0 µM), -11.4% and 55.8%; in assay [2] (setting [7]), -3%; in assay [2] (setting [8]), -2%; in assay [2] (at 50.0 µM), -5.05% and -20.9%. Besides, the growth inhibition in assay [3] (setting [7]) was -1%; in assay [3] (setting [8]) it was 1%; in assay [3] (at 50.0 µM), -11.5%; in assay [4] (setting [7]), 1%; in assay [4] (setting [8]) it was -5%; in assay [4] (at 50.0 µM) it was -68.3%. Besides, the growth inhibition was 1% in assay [5] (setting [7]); 4% in assay [5] (setting [8]); -4.55% in assay [5] (at 50.0 µM); -3% in assay [6] (setting [7]); 1% in assay [6] (setting [8]); 0.9% and 18.2% in assay [6] (at 50.0 µM).
Consider `CCCCCCCCC(Sc1n[nH]c(=O)[nH]c1=O)C(=O)OCC` (centres undefined), for which the growth inhibition in assay [1] (setting [7]) is 4%; in assay [1] (setting [8]), 35%; in assay [1] (at 50.0 µM) it was 85.5% (active); in assay [2] (setting [7]), 1%; in assay [2] (setting [8]), 70% (active); in assay [2] (at 50.0 µM) it was 89.7% (active). Besides, the growth inhibition in assay [3] (setting [7]) is 4%; in assay [3] (setting [8]), 29%; in assay [3] (at 50.0 µM), 91.6% (active); in assay [4] (setting [7]), 1%; in assay [4] (setting [8]), 88% (active); in assay [4] (at 50.0 µM) it was 84.8% (active). Also, the growth inhibition in assay [5] (setting [7]) was -4%; in assay [5] (setting [8]), 88% (active); in assay [5] (at 50.0 µM) it was 88.5% (active); in assay [6] (setting [7]), 3%; in assay [6] (setting [8]), 48%; in assay [6] (at 50.0 µM) it was 89.5% (active).
With `Oc1ccc(/C=N/NC(=S)NN2CCOCC2)nc1`, the growth inhibition is 38% in assay [1] (setting [7]); 96% (active) in assay [1] (setting [8]); 87% (active) in assay [1] (at 50.0 µM); 36% in assay [2] (setting [7]); 95% (active) in assay [2] (setting [8]); 90.1% (active) in assay [2] (at 50.0 µM). In addition, the growth inhibition in assay [3] (setting [7]) is 42%; in assay [3] (setting [8]), 95% (active); in assay [3] (at 50.0 µM), 89% (active); in assay [4] (setting [7]) it was 20%; in assay [4] (setting [8]) it was 91% (active); in assay [4] (at 50.0 µM), 80.8% (active). In addition, the growth inhibition in assay [5] (setting [7]) is 46%; in assay [5] (setting [8]), 93% (active); in assay [5] (at 50.0 µM), 88.5% (active); in assay [6] (setting [7]), 42%; in assay [6] (setting [8]), 95% (active); in assay [6] (at 50.0 µM) it was 87.8% (active).
